Measured values taken from PubChem BioAssay (NCI).
Compounds without any hit were thinned out: in the full panel of roughly 79,000, 15% have a hit. Unmarked numbers belong to inactive results. Activity calls are given as the source filed them. Cut-off read from the data, not from the text of the source: active = growth inhibition above about 70%; inactive = the rest.

Tests used:
[1] = NCI Yeast Anticancer Drug Screen. Data for the rad50 strain (AID 155);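 note: 0% = growth of vehicle-only cultures of the same strain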; conditions: S. cerevisiae rad50 strain growth inhibition, active compounds read high
Procedure, shortened: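 Inhibition values express reduced yeast growth in compound-treated cultures relative to vehicle-treated controls.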

[2] = NCI Yeast Anticancer Drug Screen. Data for the mec2-1 strain (AID 157); conditions: S. cerevisiae mec2-1 strain, active compounds read high
Procedure, shortened: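 Yeast mec2-1 mutant treated with compound. Readout: growth inhibition vs vehicle controls.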

[3] = NCI Yeast Anticancer Drug Screen. Data for the sgs1 mgt1 strain (AID 161);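 note: 0% = growth of cultures given vehicle only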; conditions: S. cerevisiae sgs1 mgt1 strain, active compounds read high
Procedure, shortened: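 Mutant yeast exposed to compound; growth scored against vehicle-only wells.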

[4] = NCI Yeast Anticancer Drug Screen. Data for the cln2 rad14 strain (AID 165);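 note: 0% = growth equal to vehicle treated cultures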; conditions: S. cerevisiae cln2 rad14 strain, active compounds read high
Procedure, shortened: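 cln2 rad14 yeast strain; compound exposure; growth inhibition read vs vehicle controls.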

[5] = NCI Yeast Anticancer Drug Screen. Data for the bub3 strain (AID 167); conditions: S. cerevisiae bub3 mutant strain, active compounds read high
Procedure, shortened: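 Steps: expose the mutant yeast strain to compound; grow alongside vehicle-treated cultures; measure growth; express inhibition against the vehicle cultures.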

[6] = NCI Yeast Anticancer Drug Screen. Data for the mlh1 rad18 strain (AID 175); conditions: S. cerevisiae mlh1 rad18 strain growth inhibition, active compounds read high
Procedure, shortened: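 Yeast w/ defined DNA-repair lesions; compound exposure; growth vs vehicle controls → % inhibition.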

[7] = at 5.0 µM (retest, dose inferred, filed as 0.5)
[8] = at 50.0 µM (retest, dose inferred, filed as 5.0)

| SMILES | growth inhibition [1, 7] | growth inhibition [1, 8] | growth inhibition ([1]; at 50.0 µM) | growth inhibition [2, 7] | growth inhibition [2, 8] | growth inhibition ([2]; at 50.0 µM) | growth inhibition [3, 7] | growth inhibition [3, 8] | growth inhibition ([3]; at 50.0 µM) | growth inhibition [4, 7] | growth inhibition [4, 8] | growth inhibition ([4]; at 50.0 µM) | growth inhibition [5, 7] | growth inhibition [5, 8] | growth inhibition ([5]; at 50.0 µM) | growth inhibition [6, 7] | growth inhibition [6, 8] | growth inhibition ([6]; at 50.0 µM) |
| --- | --- | --- | --- | --- | --- | --- | --- | --- | --- | --- | --- | --- | --- | --- | --- | --- | --- | --- |
| CCn1nc(-c2ccccc2)c2c1N(C)c1ccccc1-n1c(-c3ccccc3)nnc1-2 | -1% | 49% | 98.7% (active) | -16% | 99% (active) | 99% (active) | 3% | 45% | 99.2% (active) | 14% | 98% (active) | 99% (active) | -11% | 99% (active) | 99.2% (active) | 7% | 98% (active) | 99.2% (active) |
| COc1cc2c(c(OC)c1OC)-c1ccc(=O)c(OC)cc1[C@@H](N)CC2 | 25% | 22% | -5.6% | 22% | 16% | -26.4% | 22% | 21% | -12.5% | 24% | 32% | -15.4% | 25% | 19% | -5.1% | 29% | 26% | -49.5% |
| S=c1[nH]c2cc(Cl)ccc2s1.[Zn+2] | -2% | 91% (active) | 95.3% (active) | 8% | 96% (active) | 97.8% (active) | 3% | 97% (active) | 93.3% (active) | -2% | 95% (active) | 96.7% (active) | 12% | 92% (active) | 97% (active) | 0% | 96% (active) | 97.5% (active) |
| CCOc1ccccc1NC(=O)/C(Cl)=C(\Cl)C(=O)O | 100% (active) | 99% (active) | 99% (active) | 100% (active) | 100% (active) | 98.3% (active) | 100% (active) | 100% (active) | 95.2% (active) | 100% (active) | 99% (active) | 56.8% | 100% (active) | 100% (active) | 64.4% | 100% (active) | 100% (active) | 76% (active) |
| CC(C)(S[S-])S[S-].[Ti].[c-]1[c-][c-][cH-][c-]1.[c-]1[c-][c-][cH-][c-]1 | 23% | 97% (active) | 84.1% (active) | -2% | 98% (active) | 57.9% | 10% | 98% (active) | 95.2% (active) | 11% | 97% (active) | 21.7% | 24% | 98% (active) | 46.4% | 31% | 98% (active) | 87.3% (active) |
| CC(C)N(C(=O)C12C3C4C1C1C2C3C41I)C(C)C (configuration not stated) | 16% | -6% | 57.5% | -28% | 19% | 67.4% | 44% | 27% | 68.5% | 3% | 28% | 42.7% | -38% | -11% | 61% | -34% | 20% | 73.5% (active) |
| C=CCC1=C(C)C(OC(=O)/C=C/c2ccccc2Cl)CC1=O (configuration not stated) | 17% | 81% (active) | 86.2% (active) | 0% | 88% (active) | 85.1% (active) | 13% | 88% (active) | 72.2% (active) | -6% | 89% (active) | 69% | 3% | 90% (active) | 95.4% (active) | 8% | 89% (active) | 84.3% (active) |
| O=C(Oc1ccccc1)C1CCCCC1C(=O)Oc1ccccc1 (configuration not stated) | -16% | -12% | 39.2% | -19% | 10% | 26.4% | -3% | 5% | 30.4% | 10% | 33% | -2.35% | -9% | -5% | -4.5% | -11% | -6% | 31.8% |
| O=C1O/C(=C2\OC(=O)c3ccccc32)c2ccccc21 | 9% | 22% | -13.4% | 0% | 0% | 7.55% | 4% | 1% | -28.3% | 1% | 3% | 47.8% | 1% | 2% | 5.25% | 16% | -1% | -18.1% |
| CCC(C1SC(=S)NC1=O)C1SC(=S)NC1=O (configuration not stated) | 3% | 13% | 99.3% (active) | -1% | 29% | 99.6% (active) | 10% | 41% | 99.4% (active) | -9% | -2% | 82.9% (active) | -4% | 6% | 99.5% (active) | -1% | 35% | 99% (active) |
| COC12CC(=O)C(C(C)=O)=C(O)C1(C)c1c(OC(C)=O)c(C)c(O)c(C(C)=O)c1O2 (configuration not stated) | 17% | 57% | 45.1% | 14% | 63% | 52.3% | 31% | 73% (active) | 19.2% | 19% | 50% | 41% | 62% | 92% (active) | 43.5% | 19% | 64% | 92.8% (active) |
| CC(=O)NC1=C(Nc2ccc(-c3ccc(NC4=C(NC(C)=O)C(=O)c5ccccc5C4=O)cc3)cc2)C(=O)c2ccccc2C1=O | 99% (active) | 98% (active) | 99.2% (active) | 100% (active) | 99% (active) | 99.5% (active) | 100% (active) | 99% (active) | 99.5% (active) | 99% (active) | 98% (active) | 99.1% (active) | 99% (active) | 99% (active) | 98.7% (active) | 99% (active) | 99% (active) | 99.3% (active) |
| C=Nc1ccc2ccccc2c1Cc1c(O)ccc2ccccc12 | 7% | 99% (active) | 97.2% (active) | 12% | 99% (active) | 97.2% (active) | 8% | 99% (active) | 97.4% (active) | -8% | 99% (active) | 96.5% (active) | 1% | 99% (active) | 97.5% (active) | 11% | 99% (active) | 96.7% (active) |
| CSC(=S)n1nc(-c2ccccc2)c(N=Nc2ccc(Br)cc2)c1-c1ccccc1 | 6% | 14% | 41% | 9% | 25% | 23.9% | 5% | 25% | 6.15% | 10% | 4% | 49.9% | 13% | 34% | 0.05% | 5% | 19% | -10.2% |
| N=c1c2ccccc2cc2c3ccccc3ccn12 | 45% | 93% (active) | 97.3% (active) | 47% | 97% (active) | 98% (active) | 56% | 95% (active) | 97.8% (active) | 54% | 93% (active) | 86% (active) | 57% | 95% (active) | 96.5% (active) | 60% | 96% (active) | 96.1% (active) |
| O=C1NCCCNCCCNCCCNC(=O)c2cccc1n2 | 32% | 30% | -41.7% | 23% | 21% | -30.6% | 21% | 24% | -18.1% | 18% | 28% | 5.3% | 23% | 26% | 0.55% | 29% | 26% | -15.2% |
| CCOC(=O)N1C=CC(=C2C(=C3C=CN(C(=O)OCC)C=C3)C(=C3C=CN(C(=O)OCC)C=C3)C2=C2C=CN(C(=O)OCC)C=C2)C=C1 | 55% | 95% (active) | 95.9% (active) | -4% | 57% | 75.3% (active) | -4% | 60% | 65.8% | -3% | 52% | -0.55% | -4% | 47% | 54.1% | 1% | 58% | 85.7% (active) |
| Cc1sc(N=Nc2c(O)[nH]c3ccccc23)nc1-c1ccccc1 | 20% | 31% | -2% | 16% | 27% | -2.15% | 17% | 30% | 19.9% | 14% | 19% | 13.7% | 24% | 60% | -20.1% | 11% | 39% | -26.4% |
| N=C(N)SCc1ccc(Br)cc1 | -13% | -17% | -2.75% | -29% | -23% | 13.8% | -20% | -15% | -15.9% | -16% | -4% | 27.6% | -18% | 35% | 16.9% | -29% | 2% | 19.9% |
